# IL1B secr inh: qHTS for Inhibitors of Inflammasome Signaling: IL-1-beta AlphaLISA Primary Screen; THP-1 LPS/ATP IL-1B secretion, AlphaLISA, 16 h; active compounds read low; activity change, % at 57.5 µM; 360,000 tested, 4.7% active; in the data active means activity change below about -50%; inconclusive means mostly about -30% to -49%
#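 THP-1 cells pretreated 1 hr with compounds (up to 57.5 uM final), then stimulated with LPS (250 ng/mL final) plus ATP (1.25 mM final); secreted IL-1B measured by AlphaLISA after 16 hr, decreased signal indicating inhibition.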
# TDP1 cell CPT: qHTS for Inhibitors of human tyrosyl-DNA phosphodiesterase 1 (TDP1): qHTS in cells in presence of CPT; chicken DT40 Tdp1-/-;hTDP1 cells + 20 nM CPT, ATP luminescence, 48 h; Potency, µM (doses to about 46.2 µM), for inactives: at the top dose activity change, negative = growth inhibition, most hits filed as inhibitors; 420,000 tested, 12% active; AID 686979, 2013; further: potency means the concentration at half of the fitted maximal effect; nearly all actives have a fitted effect of over 55% in size
#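 Chicken DT40 Tdp1-/- cells stably complemented with human TDP1 were seeded at 400 cells/well in medium containing 20 nM camptothecin, exposed to pin-transferred compounds, and grown at 37 °C for at least 48 hr. Viability was read as ATP luminescence.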
# HT1080-NT tox: qHTS for induction of synthetic lethality in tumor cells producing 2HG: qHTS for the HT-1080-NT fibrosarcoma cell line | HT-1080-NT fibrosarcoma viability, CellTiter-Glo ATP luminescence, 48 h | Potency, µM (doses to about 46.1 µM), for inactives: at the top dose activity, negative = less viability, usual class: cytotoxic | 360,000 tested, 1.6% active;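 further: NT is the 2HG producing partner of a matched IDH1 knockdown line; potency means the concentration at half of the fitted maximal effect; 0% = DMSO-treated cells and -100% = media-only wells without cells; nearly all actives have a fitted effect of over 55% in size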
#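 HT-1080-NT; 750 cells/well; 5% FBS RPMI; 48 h compound, 37 degrees C; CellTiter-Glo luminescence; curve fitting and curve-class assignment.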
# HT1080 IDH1KD tx: qHTS for induction of synthetic lethality in tumor cells producing 2HG: qHTS for the HT-1080-IDH1KD cell line; Potency, µM (doses to about 46.1 µM), for the others: at the top dose activity, negative = toxicity, hits mostly cytotoxic; 360,000 tested, 2% active; HT-1080 IDH1 knockdown viability, ATP luminescence, 48 h; AID 686971, 2013;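 further: potency means the concentration at half of the fitted maximal effect; 0% = DMSO wells and -100% = cell-free medium wells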
#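 HT-1080-IDH1KD cells (IDH1 knocked down), 750/well in RPMI with 5% FBS, treated with compound 48 h at 37 degrees C. Viability by CellTiter-Glo luminescence, normalised to DMSO and no-cell wells; concentration-response curves classed.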
# DT40 TDP1 no CPT: qHTS for Inhibitors of human tyrosyl-DNA phosphodiesterase 1 (TDP1): qHTS in cells in absence of CPT. DT40 Tdp1-/- hTDP1 cells, no CPT, ATP luminescence, 48 h. Potency, µM (top dose mostly 46.2 µM), for inactives: top-dose activity change, negative = growth inhibition, hits mostly inhibitors. 420,000 tested, 15% active. AID 686978, 2013; further: potency means the concentration at half of the fitted maximal effect; nearly all actives have a fitted effect of over 55% in size
#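 DT40 Tdp1-/-;hTDP1 cells, no CPT (DMSO vehicle only), 400 cells/well; compounds pin-transferred; ≥48 hr, 37 °C; CellTiter-Glo 30 min RT dark, luminescence read.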
# * hit, by the source's call; i = inactive; u = inconclusive; x = not tested or not shown; [ ] = dose if it differs, or a comment. Most compounds without a hit are left out; they make up all but 19% or so of the library. Unless noted, the call rests on the fitted dose curve; in most records, active means well fitted curve in the direction sought with a large enough effect; inconclusive means small, poorly fitted or top-dose-only effect, or another doubt; inactive means no such curve, though single readings can be large; an effect the other way counts as inactive or inconclusive. Unless noted, on the % scale 0 is the no-effect control and ±100 the full control effect.
SMILES,IL1B secr inh,TDP1 cell CPT,HT1080-NT tox,HT1080 IDH1KD tx,DT40 TDP1 no CPT
COc1ccc(CCNc2oc(COc3ccccc3F)nc2C#N)cc1OC,0,u,-8%,u,26µM*
Cc1cccc(NC(=S)NC2CC3C=CC2C3)c1 (configuration not stated),-26,4%,2%,-13%,-29%
CC1NC(C(=O)O)Cc2c1[nH]c1ccccc21 (configuration not stated),x,-6%,x,x,-17%
O=c1c2ccccc2nc(-c2ccco2)n1CCCn1ccnc1,16,-25%,0%,-19%,-7%
COc1ccc(-c2csc3ncnc(N4CCN(c5cccc(Cl)c5)CC4)c23)cc1,10,u,-1%,-11%,16µM*
Cc1cccc(C(=O)c2cnc3ccccc3c2-c2ccccc2)c1,-19,15µM*,-1%,-1%,26µM*
Cc1ccc(NC(=S)N2CCN(S(=O)(=O)c3ccc(F)cc3)CC2)cc1,i,1%,0%,19%,0%
CC[C@@]1(O)C(=O)OCc2c1cc1n(c2=O)Cc2cc3c(CN(C)C)c(O)ccc3nc2-1,-103*,0.15µM*,1.2µM*,2.1µM*,0.18µM*
COc1ccccc1N(CC(=O)Nc1ccc2c(c1)OCO2)S(=O)(=O)c1ccc(C)cc1,x,23µM*,x,x,8.2µM*
COc1ccc(-n2nc3cc(C)c(NC(=O)c4ccc(-c5ccc(Cl)cc5)o4)cc3n2)cc1,x,0%,x,x,-4%
CCCNc1nc(Nc2ccc(C)cc2)nc(N2CCCC2)n1,-23,23µM*,-17%,-6%,21µM*
Nc1c(C(=O)Nc2ccccc2)sc2nc(-c3ccco3)ccc12,-2,23µM*,-17%,u,18µM*
S=C(Nc1ccccc1Oc1ccccc1)Nc1cccc(Cl)c1Cl,0,-19%,4%,27%,u
CNCCN(C)c1nc(-c2cccs2)nc2ccccc12,x,u,u,u,22µM*
C=CCc1ccccc1OCCNCc1ccccc1,-91*,u,-1%,u,16µM*
CCOc1ccc(S(=O)(=O)c2ccc(C)cc2)c2c1no[n+]2[O-],-1,15µM*,-4%,-10%,18µM*
Clc1nc(NCc2ccco2)c2[nH]cnc2n1,x,-3%,x,x,u
CCn1nc(C)c(CN2CCC(n3nccc3NC(=O)c3ccccc3OC)CC2)c1C,12,-24%,0%,2%,0%
O=c1[nH]c(SCCc2ccccc2)nc2c1CCC2,-5,u,1%,4%,7.3µM*
O=C1CC2C(CC(OC(=O)c3ccc(-c4ccccc4)cc3)C2CO)O1 (configuration not stated),-3,-5%,-27%,1%[9.24 µM],u
COc1cc(CN2CCN(Cc3ccc(C(F)(F)F)cc3)CC2)cc(OC)c1OC,-1,23µM*,-7%,-6%,21µM*
O=C(/C=C/c1ccc2ccccc2n1)N1CCN(S(=O)(=O)c2ccc(F)cc2)CC1,-89*,u,-23%,u,u
O=C1NC[C@H](CCCCN2CCN(CC3CCCCC3)C(=O)C2=O)N(CCc2ccccc2)C1=O,6,6%,21%,19%,-10%
CN(C)c1ccc(/C=C2/CCc3ccccc32)cc1,x,14µM*,x,x,10µM*
COc1ccc2nc(SCC(=O)NC3CCCC3)c(C)cc2c1,65,16µM*,u,5.8µM*,16µM*
SMILES,IL1B secr inh,TDP1 cell CPT,HT1080-NT tox,HT1080 IDH1KD tx,DT40 TDP1 no CPT
NCCCC(O)(P(=O)(O)O)P(=O)(O)O,x,-24%,x,x,-12%
Cc1nn2c(-c3cccc(NC(=O)c4ccco4)c3)nnc2c2ccccc12,u,21µM*,0%,-2%,21µM*
CCc1nn(CC(=O)NC(C)C)c(=O)c2cc3cc(F)ccc3n12,x,6%,x,x,-13%
COCC(C)n1c(C)cc(C(=O)CSc2nc(C)c(C)c(C)n2)c1C (configuration not stated),-13,u,2%,0%,15µM*
COc1ccc(CCN2CC(O)=C(c3nc4ccccc4c(=O)[nH]3)C2=N)cc1OC,-19,u,7%,-4%,18µM*
COc1ccc(NC(=O)CN2C(=O)NC(C)(C3CC3)C2=O)cc1S(=O)(=O)N1CCCCC1 (configuration not stated),-2,-2%,-3%,-4%,0%
COC(=O)C1=C(C)NC(=S)NC1c1ccc(-c2cc(Cl)ccc2Cl)o1 (configuration not stated),33,6.5µM*,u,u,5.8µM*
Nc1ccc(-n2c(N)c(C(=O)NCc3ccc4c(c3)OCO4)c3nc4ccccc4nc32)cc1,-14,u,-16%,-14%,u
Cn1c(=O)[nH]c(=O)c2c1nc1n2CCCN1Cc1ccccc1,6,-12%,0%,8%,-22%
Cc1ccc(-n2cnc3cc(C(=O)NC4CCCCCC4)ccc32)c(C)c1,x,u,x,x,16µM*
COc1ccc(NS(=O)(=O)c2cc(C)ccc2OC)cc1OC,0,-15%,0%,-1%,-14%
COc1cc(-c2nnn(Cc3ccccc3C)n2)cc(OC)c1OC,-6,u,-4%,0%,21µM*
Cc1oc(-c2ccc(C(=O)Nc3cccc(C(F)(F)F)c3)cc2)nc1CSc1ccccc1,x,23µM*,x,x,16µM*
O=C(NC1CCCc2c1cnn2-c1ccccc1F)c1ccncc1 (configuration not stated),23,10µM*,-1%,-23%,5.8µM*
CC(C)(C)c1cc[n+](C2=C([O-])c3ccccc3C(=O)/C2=N\S(=O)(=O)c2ccccc2)cc1,x,u,u,21µM*,23µM*
O=[N+]([O-])c1cccc(-c2nc(-c3cccs3)c(-c3cccs3)[nH]2)c1,-15,21µM*,-17%,u,21µM*
CCOc1ccc(-c2nc(Cn3c(=O)cc(-c4ccccc4)c4c(C)nn(C)c43)c(C)o2)cc1,x,-5%,x,x,4%
CC(C)CN1C(=O)CSCC1(C)C(=O)Nc1ccc2c(c1)OCCO2 (configuration not stated),-16,-24%,2%,17%,-19%
CC(=O)N1CCN(Cc2nc3cc(NC(=O)c4ccccc4Cl)ccc3n2C)CC1,57,-1%,11%,13%,4%
CC1(C)CC(NC(=O)c2cc(S(=O)(=O)N3CCOCC3)ccc2Cl)CC(C)(C)N1,-12,12%,-1%[9.24 µM],2%,3%
O=C(N/N=C/c1cccc(O)c1)c1ccc(NC(=O)c2cccc([N+](=O)[O-])c2)cc1,-4,u,-13%,-30%,18µM*
CCOC(=O)c1c(C)[nH]c(C(=O)OCc2ccc(C)cc2)c1C,-11,-15%,-7%,-8%,-5%
